Assay [1] can be described thus: Cell Viability - BJ (AID 421).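 Further: potency means the concentration at half of the fitted maximal effect; cells exposed to compound for 40 hours at 37 °C before readout.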 To be noted: BJ fibroblast viability, qHTS. The method in brief:
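Luminescent ATP signal (CellTiter-Glo, 20 min at room temperature) served as the read-out of viable BJ cells after 40 hours of compound treatment. Responses were scaled between DMSO and 100 uM tamoxifen, and AC50 values were obtained by Hill modeling.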
A general note: Quantitative high-throughput screening tests each substance at several concentrations.

Assay [2] is described as follows: Cell Viability - Jurkat (AID 426;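 active means dose-dependent loss of cell ATP signal giving a full or clear fitted curve, ranked by lower potency value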; further: potency means the concentration at half of the fitted maximal effect). The conditions noted are these: qHTS. The method in brief:
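Jurkat (clone E6-1, human T-cell leukemia) cells, 5000/well in complete medium, were exposed to compound for 40 hr at 37 °C. Viability was read as intracellular ATP by CellTiter-Glo luminescence; AC50 came from Hill fits of concentration-response data.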

Assay [3] is described as follows: Cell Viability - Hek293 (AID 427;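 active means compounds whose dose-response curve shows a full or clear partial loss of cell viability, called from curve shape rather than a numeric limit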;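 further: potency means the concentration at half of the fitted maximal effect; cells exposed to compound for 40 hours at 37 °C before reading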). The conditions noted are these: qHTS. In a few lines: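 Luminescent ATP read-out (CellTiter-Glo, 20 min RT) after 40 hr compound exposure at 37 °C in complete medium. Signal normalized to DMSO (basal) and 100 uM tamoxifen (100% inhibition); concentration-response fitted with the standard Hill equation to give AC50.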
The nature of assay [4]: Cell Viability - HepG2 (AID 433).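 Further: potency means the concentration at half of the fitted maximal effect; potency for ATP loss meaning cytotoxicity.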 The conditions noted are these: qHTS. In a few lines:
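ATP luminescence (CellTiter-Glo) after 40 h compound exposure, 37 °C, HepG2, 1500 cells/well, complete medium. Normalized: DMSO = basal, 100 uM tamoxifen = 100% inhibition. AC50 via standard Hill equation.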

Assay [5] in a line: Cell Viability - MRC5 (AID 434).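 Further: potency means the concentration at half of the fitted maximal effect; potency reflects cytotoxicity seen as loss of intracellular ATP.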 To be noted: MRC5 lung fibroblast viability, qHTS. In a few lines:
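MRC5 normal human lung fibroblasts (1500/well) were treated with compounds for 40 hr at 37 °C in complete medium, and viable cells were measured as intracellular ATP by CellTiter-Glo luminescence. AC50 came from Hill fits, normalized to DMSO and 100 uM tamoxifen.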

Assay [6] in a line: Cell Viability - SK-N-SH (AID 435). Further: potency means the concentration at half of the fitted maximal effect. The conditions noted are these: SK-N-SH neuroblastoma cell viability qHTS. In a few lines: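 CellTiter-Glo ATP luminescence, 20 min RT read; cells pre-plated 5 hr, compound 40 hr at 37 °C, 1500 cells/well, complete medium. Normalized DMSO = 0, 100 uM tamoxifen = 100% inhibition; Hill-fit AC50.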
For assay [7], the target named is Mitogen-activated protein kinase 10 (Mus musculus) (UniProt Q61831). Put plainly: JNK3 AlphaScreen Assay (AID 530; active means well fitted curve in either direction with a large enough effect, not every such curve was filed as active;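 further: kinase came from lysate of stimulated human HepG2 cells; signal reports phosphorylation of biotinylated GST-cJun 1-79 at Ser73 with 10 µM ATP; on the % scale 0 is the no-effect control and ±100 the full control effect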). To be noted: JNK3 lysate, c-Jun phosphorylation; series mostly up to 57.1 µM. In a few lines:
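JNK3 came from HepG2 lysates pre-activated with IL-1beta and TNF-alpha and phosphorylated biotinylated GST-cJun (1-79) at 10 uM ATP, pH 7.6, room temperature. Compounds were titrated. AlphaScreen signal used anti-phospho-cJun (Ser73) antibody.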

Assay [8] in a line: Cell Viability - N2a (AID 540; active means well fitted curve in the direction sought with a large enough effect; an effect the other way counts as inactive or inconclusive;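 further: plate controls were DMSO alone for no effect and tamoxifen control for full effect; nearly all actives have a fitted effect of over 45% in size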). The conditions noted are these: N2a mouse neuroblastoma cell viability; activity change, negative = cytotoxicity: at 92.2 µM (top of the series). In a few lines:
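Mouse neuroblastoma N2a cells (1500/well) were preincubated 5 hr at 37 °C, then exposed to compounds for 40 hr at 37 °C in complete medium. Viability was read as intracellular ATP by CellTiter-Glo luminescence; AC50 from Hill fits.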

Assay [9] can be described thus: Cell Viability - HUV-EC-C (AID 542; active means well fitted curve in the direction sought with a large enough effect; an effect the other way counts as inactive or inconclusive; further: on the % scale 0 is the no-effect control and ±100 the full control effect; nearly all actives have a fitted effect of over 35% in size). To be noted: HUV-EC-C endothelial cell viability, qHTS; series mostly up to 92.2 µM. The method in brief:
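HUV-EC-C normal human vascular endothelial cells, 1000 cells/well, pre-incubated 5 hr at 37 °C, then exposed to compounds for 40 hr at 37 °C in complete medium. Viability measured as intracellular ATP by CellTiter-Glo luminescence; AC50 from Hill fits.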

The nature of assay [10]: Cell Viability - NIH 3T3 (AID 541; active means well fitted curve in the direction sought with a large enough effect; an effect the other way counts as inactive or inconclusive;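 further: plate controls were DMSO alone for no effect and tamoxifen positive control for full effect; nearly all actives have a fitted effect of over 25% in size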). To be noted: NIH 3T3 cell viability, qHTS; activity change, negative = cytotoxicity: at 92.2 µM (top of the series). In a few lines:
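NIH 3T3 mouse embryo fibroblasts (1000 cells/well) were plated in complete medium and treated with compound for 40 hr at 37 °C. Viability was read as intracellular ATP by CellTiter-Glo luminescence; AC50 values came from Hill-equation fits of concentration-response data.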

Records with an inconclusive call do not appear. A number with no mark means an inactive call. Calls of active or inactive are those of the source. Unless noted, the call rests on the fitted dose curve. Where only a bound is given, the exact number is not on record here.

Results on 17 molecules are retold here after PubChem BioAssay (NCATS).

As for `O=Cc1c(Cl)cccc1Cl`, the Potency in assay [1], in assay [2], in assay [3], in assay [4], in assay [5] and in assay [6] was more than 92 µM in each case. Besides, the result in assay [7] was inactive. In addition, the activity change, negative = cytotoxicity in [8] was -16.5%. Besides, in assay [9], the Potency entry was “inactive”.
For `CC(C)CCOC(=O)/C=C/c1ccccc1`, the Potency in assay [1], in assay [2], in assay [3], in assay [4], in assay [5] and in [6] was more than 92 µM throughout. In addition, the outcome in [7] was inactive. Also, the Potency entry in assay [10] was “inactive”.
With `CC(C)C(C)C`, the Potency in [1], in [2], in assay [3], in [4], in assay [5] and in assay [6] was more than 92 µM throughout. For the same molecule, in [7], the molecule was classed as inactive. Moreover, the Potency result in [10] and in assay [9] was “inactive” each time.
Regarding `Nc1nc2ccccc2[nH]1`, the Potency in assay [1], in [2], in [3], in assay [4], in assay [5] and in assay [6] was more than 92 µM throughout. In assay [7], the outcome was inactive. Moreover, the Potency result in [10] and in assay [9] was “inactive” each time.
On to `NS(=O)(=O)O`, for which the Potency in [1], in assay [2], in [3], in assay [4], in [5] and in assay [6] was more than 92 µM in each case. Also, the outcome in assay [7] was inactive. Besides, the Potency result in assay [10] and in [9] was “inactive” in each case.
For `OC/C(Br)=C(\Br)CO`, the Potency in assay [1], in assay [2], in [3], in assay [4], in assay [5] and in assay [6] was more than 92 µM in each case. The outcome in [7] was inactive. Further, the Potency entry in assay [10] and in [9] was “inactive” throughout.
Regarding `C1COC1`, the Potency in assay [1], in [2], in assay [3], in [4], in assay [5] and in assay [6] was more than 92 µM each time. Besides, the call in assay [7] was inactive. In addition, in [10], the Potency result is “inactive”.
On to `ON=C1CCCCC1`, for which the Potency in assay [1], in assay [2], in assay [3], in assay [4], in [5] and in [6] was more than 92 µM throughout. In assay [7], the molecule was called inactive. The Potency result in [10] and in assay [9] was “inactive” in each case.
Regarding `CCC(C)=O`, the Potency in assay [1], in [2], in assay [3], in assay [4], in assay [5] and in assay [6] was more than 92 µM in each case. Further, the result in [7] was inactive. Also, the Potency entry in [10] and in assay [9] was “inactive” throughout.
Regarding `CO[Si](CCCNCCC[Si](OC)(OC)OC)(OC)OC`, the Potency in assay [1], in assay [2], in assay [3], in assay [4], in assay [5] and in assay [6] was more than 92 µM throughout. The outcome in [7] was inactive. In addition, the Potency entry in [9] is “inactive”.
`Cc1ccc(C)c(O)c1`: the Potency in assay [1], in [2], in assay [3], in [4], in assay [5] and in [6] was more than 92 µM each time. In [7], the outcome was inactive. The Potency entry in [10] and in assay [9] was “inactive” in each case.
As for `C=Cc1ccccc1C=C`, the Potency in assay [1], in assay [2], in [3], in [4], in assay [5] and in assay [6] was more than 92 µM each time. Also, the molecule was called inactive in assay [7]. For the same molecule, the Potency result in assay [10] was “inactive”.
For `CCNc1cc(O)ccc1C`, the Potency in assay [1], in [2], in assay [3], in [4], in [5] and in assay [6] was more than 92 µM each time. Also, in assay [7], the call was inactive. In addition, the Potency result in [10] and in assay [9] was “inactive” each time.
On to `O=[N+]([O-])c1ccc(CCO)cc1`, for which the Potency in [1], in assay [2], in [3], in assay [4], in [5] and in assay [6] was more than 92 µM throughout. The molecule was called inactive in assay [7]. The activity change, negative = cytotoxicity in [8] is -10.2%. Moreover, in assay [9], the Potency result was “inactive”.
Consider `Nc1cc(Cl)c([N+](=O)[O-])cc1O`, for which the Potency in assay [1], in assay [2], in assay [3], in assay [4], in assay [5] and in [6] was more than 92 µM throughout. Moreover, the result in assay [7] was inactive. Besides, the activity change, negative = cytotoxicity in [8] was -99.1% (active). Moreover, the Potency result in [9] is “inactive”.
Consider `O=C(O)CNC(=O)c1ccc([N+](=O)[O-])cc1`, for which the Potency in [1], in [2], in assay [3], in assay [4], in assay [5] and in assay [6] was more than 92 µM each time. Also, the result in assay [7] was inactive. The Potency entry in assay [10] and in assay [9] was “inactive” throughout.
For the molecule `Nc1cc([N+](=O)[O-])ccc1C(=O)O`, the Potency in assay [1], in assay [2], in assay [3], in [4], in assay [5] and in [6] was more than 92 µM throughout. The outcome in [7] was inactive. Moreover, the activity change, negative = cytotoxicity in [8] is 7.91%. Also, the Potency result in [9] was “inactive”.
